Holding throughout (assay): NCI-60 one-dose screen, 48 h (100 = growth as untreated, 0 = no growth, -100 = all killed)
Common to all, as to settings: 10 µM unless noted

Assay [1] relates to RPMI-8226 leukemia.
Assay [2] deals with OVCAR-8 ovarian.
Assay [3] has as its system OVCAR-5 ovarian.
Assay [4] has as its system OVCAR-4 ovarian.
The subject of assay [5] is SK-OV-3 ovarian.
In assay [6] the test system is IGROV1 ovarian.
For assay [7], the system named is OVCAR-3 ovarian.
Assay [8] deals with HS 578T breast.
The subject of assay [9] is NCI/ADR-RES ovarian.
Assay [10] concerns BT-549 breast.
For assay [11], the system named is MDA-MB-435 melanoma.
Assay [12] deals with SW-620 colon.
In assay [13] the test system is MCF7 breast.
Assay [14] concerns HCT-116 colon.
Assay [15] has as its system HCC-2998 colon.
The test system of assay [16] is KM12 colon.
For assay [17], the system named is T-47D breast.

The record followed here is PubChem BioAssay (NCI).

This is part of a sample that, as a whole, favours compounds with a hit. Of some 83,000 tested, about 20% had one in any assay.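 Negative percent growth values reflect cell death: -40 means 40% of the cells present at the start died, and -100 means all died.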 Values without a mark were called inactive. Active and inactive are the calls of the source. How the source made its calls: active means growth percent below 10; inactive means the rest.

Regarding `COC(=O)c1ccc(CSc2nnc(-c3ccncc3)o2)cc1`, the growth in [1] is 102%; in [2], 101%; in assay [3], 104%; in assay [4], 99.5%; in assay [5], 102%; in [6], 98.9%. Besides, the growth in assay [7] was 112%; in assay [8], 107%; in [9], 104%; in assay [10], 104%; in assay [11], 106%; in [12], 108%. For the same compound, the growth in [13] is 96.6%; in assay [14], 97.6%; in [15] it was 110%; in [16], 109%.

As for `CN(C)c1ccc(/C=N/NC(=O)COc2cc(=O)n(C)c3ccccc23)cc1`, the growth is 107% in assay [1]; 103% in [2]; 94.2% in assay [3]; 113% in [4]; 112% in assay [5]; 87% in [6]. The growth in [7] is 112%; in [8], 120%; in [9], 108%; in [17], 97.6%; in assay [10] it was 108%; in [11], 101%. Besides, the growth in assay [12] was 104%; in assay [13] it was 89.4%; in assay [14], 101%; in [15] it was 116%; in assay [16], 109%.

For the compound `Cc1nc2ccccc2c(/C=C/c2ccc(Cl)cc2)c1C(=O)/C=C/c1ccc(Cl)cc1`, the growth was -17.4% (active) in [1]; 5.4% (active) in [2]; -45.6% (active) in assay [3]; 0.984% (active) in assay [4]; 28.4% in assay [5]; -51.8% (active) in assay [6]. In addition, the growth in [7] is -70.6% (active); in assay [8], -4.76% (active); in assay [9], -15.4% (active); in assay [17] it was -15.3% (active); in assay [11], -51.4% (active); in assay [12], -37.4% (active). Also, the growth was 3.86% (active) in [13], -74.7% (active) in [15] and -38.4% (active) in assay [16].

Consider `CN(C)S(=O)(=O)n1cnc([C@@H]2[C@@H]3C(=O)OC[C@@H]3C[C@]23N=CN(Cc2ccccc2)C3=O)c1`, for which the growth is -8.51% (active) in assay [1]; 107% in [2]; 96.7% in assay [3]; 79.6% in [4]; 107% in [5]; 113% in assay [6]. Besides, the growth in assay [7] is 105%; in assay [8], 100%; in [9], 102%; in assay [17] it was 102%; in assay [10], 116%; in assay [11], 108%. In addition, the growth in [12] is 97.3%; in assay [13], 100%; in [14], 100%; in assay [15] it was 98.6%; in assay [16] it was 104%.

As to `CCN1CCN(c2ccc(Nc3cc(-c4cccnc4Nc4c(Cl)c(OC)cc(OC)c4Cl)ncn3)cc2)CC1`, the growth in [1] is 64.1%; in assay [2], 69.2%; in assay [3], 92.4%; in assay [4], 48.8%; in assay [5], 72.7%; in [6], 57.4%. Also, the growth is 88.9% in assay [7]; 51.8% in assay [8]; 75.8% in assay [9]; 60.1% in [10]; 89.7% in [11]; 55% in [12]. Moreover, the growth is 40.9% in [13], 71.9% in assay [14], 75.6% in [15] and 73.9% in [16].

For the compound `O=C1N/C(=N/O)S/C1=C/c1cn(-c2ccccc2)nc1-c1ccccc1`, the growth in assay [1] was 98.8%; in assay [2], 89.9%; in [3], 109%; in [4], 111%; in assay [5], 77.6%; in [6], 77.4%. Besides, the growth in assay [7] was 93%; in assay [8], 83.1%; in assay [9], 99.8%; in [10], 92.3%; in [11] it was 106%; in assay [12], 107%. Further, the growth was 82.2% in assay [13], 82.4% in assay [14], 126% in assay [15] and 86.4% in [16].

As for `CCCCNC(=O)NS(=O)(=O)c1ccc(N2N=C(c3ccc(C)cc3C)CC2c2ccc(N(C)C)cc2)cc1` (stereo unspecified), the growth in [1] was 34.2%; in [2], 57.7%; in assay [3] it was 84.6%; in [4], 64%; in assay [5], 97.7%; in assay [6], 89.9%. The growth in assay [7] was 51.2%; in assay [8], 88.1%; in assay [9] it was 46.8%; in assay [17] it was 70.4%; in [10], 45.6%; in assay [11], 9.98% (active). Besides, the growth is 61.8% in [12]; 37.4% in assay [13]; 39.3% in assay [14]; 46.1% in assay [15]; 49.2% in [16].

As for `O=S(=O)(NCCNc1cc(-c2c(-c3cccc(O)c3)nc3sccn23)ccn1)c1ccc(Cl)cc1`, the growth was 41.1% in assay [1]; 51.1% in assay [2]; 107% in assay [3]; 40.4% in assay [4]; 75.1% in assay [5]; 54.1% in assay [6]. Further, the growth in assay [7] was 64.2%; in [8], 63.9%; in [9] it was 87.6%; in assay [17] it was 26%; in assay [10] it was 50.2%; in assay [11], 24.8%. The growth in assay [12] was 89.2%; in assay [13] it was 47.8%; in assay [14] it was 57.4%; in [15], 102%; in [16] it was 59.6%.

Take `C#CC[C@H](N)C(=O)O`: the growth in [1] was 106% [20 µM]; in [2], 99.2% [20 µM]; in assay [3], 93.2% [20 µM]; in [4], 107% [20 µM]; in assay [5], 105% [20 µM]; in assay [6], 106% [20 µM]. The growth is 111% [20 µM] in assay [7]; 111% [20 µM] in assay [8]; 108% [20 µM] in assay [9]; 102% [20 µM] in assay [17]; 106% [20 µM] in [10]; 102% [20 µM] in assay [11]. Also, the growth was 103% [20 µM] in assay [12]; 91.7% [20 µM] in [13]; 96.3% [20 µM] in assay [14]; 116% [20 µM] in assay [15]; 105% [20 µM] in assay [16].

For `C=C1c2c(C)nn(-c3ccc(O)cc3)c2N(C)C23C[C@@H]1C1(C)c4c(C)nn(-c5ccc(O)cc5)c4N(C)C(C)(C[C@H]12)C3` (stereo partly specified), the growth in [1] is -1.11% (active); in [2], 27.8%; in assay [3], 85.8%; in [4] it was 32.2%; in [5], 37.7%; in [6], 63.2%. Besides, the growth in assay [7] was 24.2%; in assay [8], 52.4%; in [9], 47.4%; in assay [10] it was 28.6%; in assay [11], 18.7%; in assay [12] it was 31.2%. The growth was 5.99% (active) in assay [13], 8.9% (active) in [14], 44.9% in [15] and 21.2% in assay [16].

Turning to `C[C@H]1[C@H](C)CC[C@]2(C(=O)N3CCN(C)CC3)CC[C@]3(C)C(=CC[C@@H]4[C@@]5(C)C/C(=C/c6cccnc6)C(=O)C(C)(C)[C@@H]5CC[C@]43C)[C@H]12`, the growth is -59.3% (active) in assay [1]; -76.2% (active) in assay [2]; -77.8% (active) in assay [3]; -24.9% (active) in assay [4]; -89.5% (active) in assay [5]; -69.2% (active) in assay [6]. Also, the growth in assay [7] was -93.2% (active); in [8] it was -30.7% (active); in assay [9], -75.1% (active); in assay [10], -81.2% (active); in assay [11], -65.1% (active); in [12] it was -49.9% (active). Moreover, the results for the growth in [13], in assay [14] and in assay [15] were -73.8% (active), -88.2% (active) and -92.3% (active), respectively.

Regarding `Cn1cc(Nc2nccc(-c3ccc(N4CCCC4)c(C#N)c3)n2)cn1`, the growth in [1] is 27.1%; in assay [2], 47.3%; in [3] it was 88%; in assay [4] it was 53.7%; in [5], 18.4%; in assay [6], 25.3%. In addition, the growth in assay [7] is 32.1%; in [8] it was 32.5%; in assay [9] it was 42.2%; in [10], 37.7%; in [11] it was 0.731% (active); in assay [12], 14.2%. The growth in assay [13] was 27.3%; in assay [14], 11.5%; in assay [15] it was 59.8%; in assay [16], 31.6%.

As for `CC(C)(C)CC(C)(C)Nc1c(-c2ccc(-c3ccccc3)cc2)nc2cnccn12`, the growth was 68.7% in assay [1]; 70.2% in assay [2]; 88.1% in [3]; -26.5% (active) in assay [4]; 76.3% in assay [5]; 66% in assay [6]. Besides, the growth in [7] was 90.2%; in [8], 95.5%; in assay [9] it was 97.7%; in assay [10], 95%; in [11], 82.7%; in assay [12], 97.1%. For the same compound, the growth in assay [13] is 82.3%; in [14], 59.8%; in assay [15], 93.7%; in [16], 79.9%.
